Assay outcomes as filed in PubChem.
The list is not random: actives were taken first. Their share in the collection is about 11%.
BAZ2B block: qHTS Assay for Inhibitors of BAZ2B; Bromodomain adjacent to zinc finger domain protein 2B (Homo sapiens), Q9UIF8; AlphaScreen BAZ2B-H3K14Ac peptide displacement; Potency, µM (doses to about 114 µM), without a hit: at the highest dose activity change, negative = inhibition, hits mostly inhibitors; 360,000 tested, 4.4% active; AID 504333, 2011; also: potency is read from the fitted curve at half-maximal effect; % is scaled to controls: 0 for no effect and ±100 for the full control effect; nearly all actives have a fitted effect of over 60% in size
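AlphaScreen displacement of biotin-H3(5-23)K14Ac peptide (50 nM final) from BAZ2B (50 nM final) in PBS pH 7.4, 0.01% Tween-20; complex preformed 30 min RT, then compounds (top 110 uM) 30 min RT, beads 20 min dark.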
L3MBTL1 block: qHTS Assay for the Inhibitors of L3MBTL1; AlphaScreen L3MBTL1–H3K9me1 peptide binding; Potency, µM (doses to about 57.1 µM), for inactives: at the highest dose activity, negative = inhibition, hits mostly inhibitors; 230,000 tested, 0.66% active; AID 485360, 2010; also: potency is read from the fitted curve at half-maximal effect; % is scaled to controls: 0 for no effect and ±100 for the full control effect; nearly all actives have a fitted effect of over 60% in size
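Read-out is AlphaScreen signal from streptavidin donor and nickel chelate acceptor beads (10 ug/mL final each) bridging L3MBTL1 (50 nM) and biotinylated K9-monomethylated H3(1-15) peptide (75 nM), after 30 min compound exposure at room temperature.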
HP1b binding inh: HTS for Inhibitors of HP1-beta Chromodomain Interactions with Methylated Histone Tails; 390,000 tested, 0.56% active; Chromobox protein homolog 1 (Homo sapiens), P83916; Potency, µM (doses to about 114 µM), inactives show at the highest dose activity change, negative = inhibition, most hits filed as inhibitors; AlphaScreen HP1-beta / biotin-H3K9me3 peptide binding; also: potency is read from the fitted curve at half-maximal effect; nearly all actives have a fitted effect of over 70% in size
Target sequence (P83916 whole entry, looked up): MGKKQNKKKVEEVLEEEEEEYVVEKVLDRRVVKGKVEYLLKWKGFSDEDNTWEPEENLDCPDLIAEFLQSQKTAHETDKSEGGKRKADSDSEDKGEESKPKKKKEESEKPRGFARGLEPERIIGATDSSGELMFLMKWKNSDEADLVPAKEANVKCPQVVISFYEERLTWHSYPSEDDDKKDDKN
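Compound inhibition of the preformed complex between 50 nM HP1-beta and 50 nM biotinylated H3K9me3 peptide was read by AlphaScreen. Buffer was PBS pH 7.4 with 0.01% Tween-20. Incubations ran 30 min at room temperature, with 10 ug/mL donor/acceptor beads.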
JMJD2A Tudor inh: qHTS Assay for Inhibitors of JMJD2A-Tudor Domain | Potency, µM (doses to about 114 µM), for inactives: at the top dose activity change, negative = inhibition, actives largely listed as inhibitors | 390,000 tested, 4.4% active | AID 504339, 2011 | Lysine-specific demethylase 4A (Homo sapiens), O75164 | AlphaScreen JMJD2A-Tudor / H3K4me3 peptide binding; also: potency is read from the fitted curve at half-maximal effect; % is scaled to controls: 0 for no effect and ±100 for the full control effect; nearly all actives have a fitted effect of over 50% in size
PI5P4Ka inh: qHTS for Inhibitors of phosphatidylinositol 5-phosphate 4-kinase (PI5P4K); PI5P4Kalpha enzyme, ADP-Glo luminescence, 60 min; hits give low values; 330,000 tested, 1.2% active; Phosphatidylinositol 5-phosphate 4-kinase type-2 alpha (Homo sapiens), P48426; max response, %; active = max response of -50% or lower; inconclusive = between -30% and -50%; inactive = -30% or higher; also: value at the top dose of about 77 µM; % is scaled to controls: 0 for no effect and ±100 for the full control effect
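Human PI5P4Kalpha with substrate in 0.038 M HEPES pH 7.4, 0.28 mM EGTA, 0.1% CHAPS, 5% DMSO; reaction started with 5 microM ATP (final), 60 min at room temperature. ADP formed read by ADP-Glo luminescence.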
G9a block: qHTS Assay for Inhibitors of Histone Lysine Methyltransferase G9a; Histone-lysine N-methyltransferase EHMT2 (Homo sapiens), Q96KQ7; G9a H3K9 monomethylation, AlphaScreen, 2 h; Potency, µM (titrated, usually from 102 µM), for the others: top-dose activity, negative = inhibition, usual class: inhibitors; 350,000 tested, 8.8% active; AID 504332, 2011; also: potency is read from the fitted curve at half-maximal effect; % is scaled to controls: 0 for no effect and ±100 for the full control effect; nearly all actives have a fitted effect of over 75% in size
Target sequence (Q96KQ7 913-1193 limits assumed): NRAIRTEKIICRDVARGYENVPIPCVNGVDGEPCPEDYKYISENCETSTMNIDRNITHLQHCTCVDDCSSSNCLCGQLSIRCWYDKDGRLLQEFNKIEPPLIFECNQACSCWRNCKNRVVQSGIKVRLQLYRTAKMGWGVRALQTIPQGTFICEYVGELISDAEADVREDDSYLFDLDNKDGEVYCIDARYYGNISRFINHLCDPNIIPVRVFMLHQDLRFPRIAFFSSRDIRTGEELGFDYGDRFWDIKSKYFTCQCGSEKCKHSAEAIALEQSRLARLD
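Compounds were preincubated with 20 nM G9a for 15 min, after which biotinylated H3K9 peptide (500 nM) and SAM (20 uM) started a 2 h room-temperature reaction. Monomethylated product was quantified by antibody-based AlphaScreen chemiluminescence.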
* marks the source's active call; other numbers are inactive results; ? = inconclusive; . = no result shown; [ ] = dose if it differs, or a comment. Unless noted, calls follow the shape of the dose curve; as a rule, active = well fitted inhibition curve with a large enough effect; inconclusive = small, poorly fitted or top-dose-only effect; inactive = no such curve, though single readings can be large or run the other way.

SMILES	BAZ2B block	L3MBTL1 block	HP1b binding inh	JMJD2A Tudor inh	PI5P4Ka inh	G9a block
O=C1CCC(C(=O)OCc2cc(Cl)ccc2OC(F)F)N1 (stereo unspecified)	8%	-2%	-13%	40µM*	-11	-15%[59 µM]
Cc1nc2nc(SCC(=O)Nc3cccc(Cl)c3)nn2c(C)c1Cc1ccccc1	4%	.	22%	-6%	.	6%[59 µM]
Cc1cccc(Nc2c([N+](=O)[O-])c(=O)n(C)c3ccccc23)c1	?	-11%	-9%	50µM*	-26	-14%[59 µM]
CC(C)(C)OC(=O)N1CCC(c2c(C(=O)NCc3ccco3)cnn2-c2ccc(F)cc2F)CC1	5%[57.1 µM]	.	24%	-16%	.	-41%[59 µM]
CCN(CC)CCOC(=O)c1ccc(NC(=O)c2cc3c(s2)-c2ccccc2OC3)cc1	-5%	.	49%	-19%	.	16%[59 µM]
O=C(COC(=O)c1cc(-c2ccccc2)nc2ccccc12)c1ccc(Br)cc1	12%	.	37%	5%	.	28%[59 µM]
c1nc(NCCN2CCOCC2)c2sc3nc(N4CCOCC4)c4c(c3c2n1)CCC4	1%	-1%	28%	-16%	-6	50µM*
COc1ccccc1C(=O)N1CCN(C(=O)Cc2ccccc2)CC1	0%	.	10%	-4%	1	-5%[59 µM]
CCN1C(=O)S/C(=C/c2ccc(Oc3ccc([N+](=O)[O-])cn3)c(OC)c2)C1=O	16%	?	21%	-27%	3	?
CCOC(=O)c1c(S(=O)(=O)NCCCc2ccco2)c(C)n(C)c1C	56µM*	.	-5%	?	-1	45µM*
O=[N+]([O-])c1cc(C(F)(F)F)ccc1NC1CCN(Cc2ccccc2)CC1	25µM*	.	50µM*	35µM*	13	35µM*
O=C(C[n+]1ccc2ccccc2c1)c1cccc2ccccc12	-19%	.	19%	-29%	-12	28µM*
CC(=O)Nc1ccc(NC(=O)Cc2ccc(S(=O)(=O)N3CCCCC3)s2)cc1	?	-27%	8%	?	?	?
O=C(C1CCN(CCCc2ccccc2)CC1)N1CCCCC1	?	.	?	0.89µM*	-7	20µM*
O=C1CCN(Cc2ccccc2)C=C1c1ccc(Cl)cc1	.	-6%	20%	-33%	-7	.
CCN1C(=O)C2(c3ccccc31)c1c(oc3ccccc3c1=O)C(=O)N2CCOC (stereo unspecified)	0%	.	60%	0%	.	-6%[59 µM]
Cc1ccc(NC(=O)C2CC(=O)N/C(=N/N=C/c3ccco3)S2)cc1 (stereo unspecified)	-6%	2%	27%	1%	7	59%[59 µM]
COc1cc(C(=O)CSc2nncn2C)cc(OC)c1OC	?	.	42%	-14%	-14	40µM*
S=C(Nc1ccc(Nc2ccccc2)cc1)NC1CCCCCC1	13µM*	-20%	?	20µM*	-2	16µM*
C/C(=N\NC(=O)CCCNc1ccc(C)cc1)c1ccccn1	56µM*	-18%	7%	?	1	16µM*
COc1ccc2ccc(O)c(CN(C)CC(=O)Nc3ccccc3C(F)(F)F)c2c1	-13%	.	-20%	?	-17	7.9µM*
CC(=O)Nc1ccc(S(=O)(=O)NCCc2cn3nc(C)c(C)nc3n2)cc1	-14%	.	55%	13%	6	8.9µM*
CCc1ccc(CN(Cc2ccco2)C(=O)COc2ccccc2Cl)cc1	54%	.	82%	32%	.	89%[59 µM]
CCOc1ccc2nc(-c3ccccc3)[nH]c2c1	6%	-3%	37%	-2%	0	?
CCOc1cc(CNC(=O)c2ccc(C)c(NC(=O)c3nsc4ccccc34)c2)ccc1OC	3%	.	14%[57 µM]	-1%	.	-29%[59 µM]
SMILES	BAZ2B block	L3MBTL1 block	HP1b binding inh	JMJD2A Tudor inh	PI5P4Ka inh	G9a block
O=C(O)Cc1sc(Nc2cccc3ccccc23)nc1-c1ccc(F)cc1	-23%	.	4%	-12%	1	45µM*
NCCSC1CC(=O)N(c2ccc(F)cc2)C1=O (stereo unspecified)	-7%	7%	34%	-16%	0	.
Cc1ccc(-c2csc3ncnc(Nc4ccc(N5CCOCC5)cc4)c23)cc1	45µM*	-8%	?	-35%[11.4 µM]	-8	?
Cc1cc(C)c(C)c(OCC(=O)Nc2ccc(S(=O)(=O)Nc3nc(C)cc(C)n3)cc2)c1	-15%	.	12%	-21%	.	14µM*
COC(=O)c1ccc(/C=N/Nc2nc(-c3ccccc3)cs2)cc1	-2%	-6%	26%	-17%	-2	?
Cc1c[n+]([O-])n(-c2ccc(C(=O)O)cc2)n1	56µM*	.	6%	?	-26	?
O=C(c1csnn1)N1CCC2(CCCN(c3ccccn3)C2)CC1	.	.	.	.	.	-1%[12.7 µM]
COc1ccccc1C(=O)NC(=O)COC(=O)CNC(=O)c1ccc(Cl)cc1Cl	6%	-1%	41%	3%	1	50µM*
COC(=O)c1ccc(NC(=O)CCc2c(C)nn(-c3ccc(N4CCOCC4)nn3)c2C)cc1	-18%	.	69%	-10%	.	0%[59 µM]
CCOC(=O)c1[nH]c(Cc2[nH]c(C(=O)OCC)c(C)c2CCC(=O)OC)c(CCC(=O)OC)c1C	?	-10%	-26%	40µM*	.	40µM*
C[C@]12CCC(=O)C=C1CC[C@@H]1[C@@H]2[C@@H](O)C[C@@]2(C)[C@H]1CC[C@]2(O)C(=O)COP(=O)(O)O	.	.	.	.	.	1%[12.7 µM]
O=C(O)c1ccc(S(=O)(=O)c2ccc(Sc3ccc(C(=O)O)c(C(=O)O)c3)cc2)cc1	50µM*	-6%	16%	-14%	-24	45µM*
O=C1OCCC1Sc1nnc2c(n1)[nH]c1ccccc12 (stereo unspecified)	.	.	20%	-10%	.	.
CCSc1ccccc1C(=O)Nc1ccc(S(=O)(=O)NC(C)=O)cc1	-14%	5%	7%	50µM*	-12	.
COc1cc(C2Nc3ccccc3NC3=C2C(=O)CC(C)(C)C3)cc(OC)c1OC(C)=O (stereo unspecified)	6%	4%	25%	-20%	-1	50µM*
O=c1c2cn[nH]c2[nH]c(=S)n1-c1ccccc1Cl	14%	.	30%	-15%	-16	45µM*
